Results filed as inconclusive are left out. The source made the active and inactive calls. How the source made its calls: active means hit-call score of the fitted dose curve at least 0.9, where 1 is the maximum; inconclusive means response in the unintended direction; inactive means score below 0.9.
Columns and labels:
[1] = TOX21_p53_BLA_p5_viability: Viability Assessment in the Tox21 HCT-116 p53 Agonism Beta-lactamase Assay, Phase 5 (AID 2283600)
Summary of the method: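 4000 cells/well; 5 h pre-incubation; DMSO compounds pin-transferred, 217-fold dilution; 16 h, 37C/5% CO2; CCF4-AM 2 h RT; CellTiter-Glo 30 min RT; luminescence.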

[2] = molecular target: Cellular tumor antigen p53 (Homo sapiens) (UniProt P04637); test: TOX21_p53_BLA_p4_ratio: Tox21 HCT-116 p53 Agonism Beta-lactamase Assay, Ratio, Phase 4 (AID 2283601)
Chain of Cellular tumor antigen p53 (Homo sapiens) (P04637 whole entry, looked up): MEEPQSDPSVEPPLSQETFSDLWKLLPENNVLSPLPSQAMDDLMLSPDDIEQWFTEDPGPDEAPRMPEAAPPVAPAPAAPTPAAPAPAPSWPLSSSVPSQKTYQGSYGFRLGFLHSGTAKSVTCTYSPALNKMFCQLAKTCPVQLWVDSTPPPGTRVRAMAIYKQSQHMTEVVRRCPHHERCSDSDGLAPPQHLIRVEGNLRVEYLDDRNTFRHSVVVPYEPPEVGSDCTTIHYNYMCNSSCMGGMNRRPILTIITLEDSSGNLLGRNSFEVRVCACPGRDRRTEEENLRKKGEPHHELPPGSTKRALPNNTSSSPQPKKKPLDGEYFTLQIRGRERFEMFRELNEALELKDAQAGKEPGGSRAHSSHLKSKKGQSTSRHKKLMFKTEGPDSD
Summary of the method: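 Signal is the blue/green (460nm/530nm) ratio of cleaved versus uncleaved CCF4-AM substrate, read after 2 h substrate loading. Cells were HCT116 carrying the p53-responsive beta-lactamase reporter, dosed 16 h at 37C, 5% CO2; CellTiter-Glo measured in parallel.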

[3] = TOX21_p53_BLA_p3_viability: Viability Assessment in the Tox21 HCT-116 p53 Agonism Beta-lactamase Assay, Phase 3 (AID 2283593);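 further: cells exposed to compound for 16 h before reading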
Summary of the method: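 Cellular ATP was quantified by CellTiter-Glo luminescence, read after 30 min at room temperature. Beforehand, HCT116 cells (4000/well) received compound 5 h post-seeding, 217-fold diluted from DMSO, then incubated 16 h at 37C.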

[4] = TOX21_p53_BLA_p4_viability: Viability Assessment in the Tox21 HCT-116 p53 Agonism Beta-lactamase Assay, Phase 4 (AID 2283597);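 further: hits lower the luminescence signal meaning cytotoxicity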
Summary of the method: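 Cells plated, 5 h pre-incubation; DMSO compounds pinned (217-fold dilution); 16 h, 37C/5% CO2; CCF4-AM 2 h RT; CellTiter-Glo 30 min RT; luminescence read.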

[5] = molecular target: Cellular tumor antigen p53 (Homo sapiens) (UniProt P04637); test: TOX21_p53_BLA_p5_ratio: Tox21 HCT-116 p53 Agonism Beta-lactamase Assay, Ratio, Phase 5 (AID 2283599)
Summary of the method: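 Beta-lactamase reporter ratio (blue 460 nm over green 530 nm, 405 nm excitation) after 2 h CCF4-AM loading, in HCT-116 cells exposed 16 h at 37 C to compounds pinned at 217-fold dilution. Increases relative to DMSO baseline scored.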

[6] = molecular target: Cellular tumor antigen p53 (Homo sapiens) (UniProt P04637); test: TOX21_p53_BLA_p3_ratio: Tox21 HCT-116 p53 Agonism Beta-lactamase Assay, Ratio, Phase 3 (AID 2283596)
Summary of the method: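 HCT116 p53-bla cells (4000/well) given compound in DMSO (217-fold dilution) after 5 h, incubated 16 h at 37C. CCF4-AM substrate 2 h at room temperature; 460/530 nm emission ratio, gain fitted against DMSO.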

Measured: AC50

CCN(CCO)CCO
inactive: [1] | [2]

Clc1ccc(C(Cl)(Cl)Cl)cn1
inactive: [3] | [4] | [5] | [1]

CCCCCCCCCCCCCCC(Br)C(=O)O (configuration not stated)
inactive: [4] | [2]
active: [3] 41.4 µM | [6] 75.3 µM | [5] 70.6 µM | [1] 70.3 µM

Reference: PubChem BioAssay (EPA / NIEHS)
